# This is a sample that favours compounds with a hit; in the whole collection about 6.8% have one here.
# HCV NS3h FP – blocks HCV NS3 helicase binding to DNA; NS3h Cy5-dT15 DNA binding, fluorescence polarization; inhibition, % at 100 µM; actives 1.6% (n = 16,000);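 active = inhibition above the average over every tested compound plus 3 SD, cut at about 40% in these data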
# Cy5 interf NS3h – enhances or quenches Cy5 fluorescence in NS3h assay; Cy5-dT15 DNA with NS3h, fluorescence interference; actives lie on both sides; signal over control mean, under 1 quenches; fluorescence interference ratio at 100 µM; actives 6% (n = 16,000); AID 720488;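 active = compound fluorescence over control fluorescence at most 0.8, a quencher, or at least a set upper limit, an enhancer; inactive = ratio between 0.8 and the set upper limit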
# The depositor's hits bear a star.
SMILES,HCV NS3h FP,Cy5 interf NS3h
COc1ccc(/C(N)=N\OC(=O)c2cccc([N+](=O)[O-])c2C)cc1OC,3.1,1.02
O=C(Nc1nc2ccccc2s1)c1ccc(-c2ccccc2)cc1,34.8,0.526*
Cc1ccc(N2C(=O)c3ccc(C(=O)Nc4ccc(O)cc4)cc3C2=O)cc1C,-5.8,1.01
O=C1N=c2ccccc2=C1c1sc(Nc2ccc(O)cc2)nc1O,11.1,0.631*
COc1ccc(C)cc1NC(=O)c1ccc(OC)c([N+](=O)[O-])c1,4.2,0.971
CCc1ccc(N2CC(C(=O)Nc3c(CC)cccc3CC)CC2=O)cc1 (stereo unspecified),-1.6,1.11
COc1ccccc1NC(=O)/C(=C/c1ccco1)NC(=O)c1ccc(C)cc1,10.0,1.3*
Cn1c(-c2nc3ccccc3n2C)nc2ccccc21,5.0,0.939
CC(C)NC(=O)c1nn2c(C(F)(F)F)c3c(nc2c1Cl)-c1ccccc1CC3,10.0,0.988
Cc1ccc(NC(=O)c2cc3ccccc3cc2O)c(C)c1,10.6,0.772*
O=c1c2cc3c(=O)n(-c4ccc(S)cc4)c(=O)c3cc2c(=O)n1-c1ccc(S)cc1,4.0,0.701*
COc1ccc(NC(=O)c2cccc(Cl)c2)cc1Cl,22.2,0.696*
CCOC(=O)C1=C(C)N(CCOC)C(=O)/C1=C\c1sccc1C,12.5,0.961
CCC(=O)Nc1ccc(C(=O)Nc2c[nH]c(=O)[nH]c2=O)cc1,10.0,1.17
CC(C)(C)c1ccccc1OCCCCn1ccnc1,10.1,0.881
Cc1ccc(S(=O)(=O)N2CCC(O)CC2C)cc1 (stereo unspecified),19.5,0.738*
CC(C)(C)C(=O)Nc1ccc(-c2nc3ccccc3o2)cc1,0.3,1.02
Cc1cc(C)cc(N(CC(=O)Nc2ccc3c(c2)OCO3)S(=O)(=O)c2ccccc2)c1,15.2,0.921
Cc1ccc(C(=O)Nc2c(C(=O)Nc3ccccc3)cnn2-c2ccccc2)cc1,12.0,0.927
Cc1ccc(N2C(=O)SC(Nc3ccc(C)c(Cl)c3)C2=O)cc1 (stereo unspecified),1.0,1.09
O=S(=O)(NC12CC3CC(CC(C3)C1)C2)c1ccc(Cl)cc1,7.1,0.888
O=C1OC(c2ccccc2F)=N/C1=C\c1ccc(Br)cc1,3.6,1.08
O=[N+]([O-])c1cc(NS(=O)(=O)Cc2ccccc2)ccc1F,-2.5,0.633*
CN1C(=O)C(=Cc2ccccc2OCc2ccc([N+](=O)[O-])cc2)C(=O)N(C)C1=O,32.8,0.576*
CC(COCCc1nnc(NC(=O)c2ccccc2)s1)OCCc1nnc(NC(=O)c2ccccc2)s1 (stereo unspecified),4.2,0.904
SMILES,HCV NS3h FP,Cy5 interf NS3h
NC(=O)N=Nc1c(O)[nH]c2ccccc12,12.4,0.846
CS(=O)(=O)N1CCN(C(=O)c2ccc(-c3ccccc3)cc2)CC1,0.3,0.622*
O=C(Nc1cccc(Cl)c1)c1ccccc1Br,-2.4,0.799*
COc1ccccc1NC(=O)C1=C(C)NC(=O)NC1c1ccc(Br)cc1 (stereo unspecified),-6.0,1.04
COc1ccc(C(=O)NC(NC(=O)c2ccc(OC)c(OC)c2)c2ccc(Br)cc2)cc1OC,14.1,1.01
CS(=O)(=O)N(CC(=O)N1CCOCC1)c1ccc(Cl)cc1,1.3,1.03
O=C(CN1C(=O)/C(=C/c2cccc(Br)c2)SC1=S)Nc1cccc(C(=O)O)c1,39.0,0.759*
CCOC(=O)Nc1cc([N+](=O)[O-])ccc1Cl,19.3,0.985
CCOc1c(Br)cc(/C=C(\C#N)c2nn(-c3ccccc3)c(N)c2C#N)cc1OC,3.5,0.98
O=C(CSCC(=O)Nc1ccccc1)NCc1ccccc1,6.9,1.13
CC1(C)CC(=O)C2=C(C1)NC1=C(C(=O)CC(C)(C)C1)C2c1ccc(Br)cc1,11.7,1.08
CS(=O)(=O)c1ccc2nc(NC(=O)c3ccc(Cl)c(Cl)c3)sc2c1,-25.7,0.712*
CCOc1ccc(C2=C/C(=C/c3ccc(OC)cc3)C(=O)O2)cc1,9.4,1.05
O=C(COC(=O)C1CC(O)CN1C(=O)Oc1ccccc1)c1ccc(Cl)cc1 (stereo unspecified),8.6,0.933
O=C(O)CCC(=O)Nc1ccc(S(=O)(=O)N2CCCCCC2)cc1,-5.5,0.948
COc1ccc(OCCNc2cc(Cl)ccc2[N+](=O)[O-])cc1,5.6,1.07
COc1cccc(NC(=O)c2cc(-c3ccccc3)nc3ccccc23)c1,-0.7,1.01
COCCN1C(=O)C(=O)C(=C(O)c2ccccc2)C1c1ccc(OC)cc1OC (stereo unspecified),-23.3,1.05
Cc1ccc2nc(/C(C#N)=C/c3ccc(-c4ccc(Cl)cc4)o3)[nH]c2c1,-50.7,0.771*
O=c1[nH]c(=O)n(Cc2ccccc2)c(O)c1C=C1C=CC=N1,11.0,0.767*
COC(=O)c1cc(C(=O)Nc2nc3ccccc3s2)cc([N+](=O)[O-])c1,-6.3,0.534*
Cc1ccc2[nH]c(O)c(N=NC(=O)COc3ccccc3)c2c1Br,11.4,0.859
C=CCOc1ccc(Cl)cc1/C=C1/SC(=S)NC1=O,11.9,1.24*
O=C(c1cc(Cl)ccc1Cl)N(Cc1ccccc1)c1ccccn1,7.7,0.617*
CCOC(=O)c1c(NC(=O)c2ccccc2F)sc(C(=O)Nc2ccc(OC)cc2OC)c1C,8.1,1.06
SMILES,HCV NS3h FP,Cy5 interf NS3h
CC(=O)c1ccc(Oc2ccc([N+](=O)[O-])cc2)cc1,9.6,0.638*
Cc1ccc2ccc(S(=O)(=O)n3nc(C)cc3C)cc2c1,6.7,1.01
CC(=O)Nc1ccc(C(=O)Nc2ccc([N+](=O)[O-])cc2)cc1,-4.0,0.742*
CCc1ccccc1N1C(=O)/C(=C/c2cc(C)n(-c3cccnc3)c2C)C(=O)NC1=S,6.3,1.23*
O=C(Nc1cccc(Cl)c1)Nc1nnc(/C=C/c2ccccc2Cl)s1,-14.8,0.997
COC(=O)c1cc(C(=O)Nc2ccccc2C(N)=O)cc([N+](=O)[O-])c1,5.7,0.959
O=C(CO/N=C\c1ccccc1)N=Nc1c(O)[nH]c2ccc(Br)cc12,-6.5,0.778*
CCc1cc2c(=O)c(-c3nc4ccccc4s3)c(C)oc2cc1OS(C)(=O)=O,7.0,1.2*
CCN1C(=O)/C(=C\c2ccccc2OCCOc2cccc(OC)c2)SC1=S,7.1,1
Cc1ccc(C2CC(C(F)(F)F)n3nc(C(=O)N4CCN(c5ccc(F)cc5)CC4)cc3N2)cc1 (stereo unspecified),6.4,0.92
COc1ccc(/C=N\n2cnnc2)cc1Br,-14.7,1
CN1C(=O)/C(=C/c2c(Cl)cccc2Cl)SC1=S,-7.5,0.961
CCOC(=O)c1sc(NC(=O)c2nn3c(c2Cl)NC(c2cccs2)CC3C(F)(F)F)c(C(=O)OCC)c1C (stereo unspecified),15.6,1.02
O=C(CSc1nc2ccccc2s1)c1ccc2ccccc2c1,12.4,0.739*
Cc1cc(-c2ccc(Cl)cc2)nc2cc(C(=O)O)nn12,-3.4,0.942
CCN(Cc1ccccc1)C(=O)c1ccc([N+](=O)[O-])cc1,-19.8,1.06
Cc1ccccc1NC(=O)C(=O)NCCc1ccccc1,0.6,1.12
O=C1NN(c2ccccc2)C(=O)/C1=C\c1cccc([N+](=O)[O-])c1,33.1,0.913
COC(=O)c1ccc(/C=C2/N=C(c3sc4ccccc4c3Cl)OC2=O)cc1,2.4,0.998
Cc1c(OCC(N)=O)ccc2c3c(c(=O)oc12)CCC3,9.1,1.09
COc1cc(NC(=O)c2cc3nc(-c4ccc5c(c4)OCO5)cc(C(F)(F)F)n3n2)c(OC)cc1Cl,10.0,1.11
COc1cc(/C=N\n2cnnc2)cc(OC)c1O,1.2,0.671*
C=Cc1ccc(COc2ccc3c4c(c(=O)oc3c2)CCC4)cc1,1.2,1.11

# High-throughput results (PubChem)
